Hits are enriched below; roughly 1.3% of the tested compounds scored in any of these assays.
LANA-H2B inh = blockers of LANA interaction with H2A/H2B – biochemical, FP readout, HTS, primary screen; 320,000 compounds, 0.6% hits; cell-free LANA-H2A/H2B peptide, fluorescence polarization; AID 2629, 2010; inhibition, % (no concentration beside the values); Protein LANA1 (Human herpesvirus 8 type P (isolate GK18)), Q9QR71; in the data active means inhibition mostly above about 10%, no sharp cut-off; inactive means mostly below about 6.7%
Keap1 Nrf2 FP = Keap1-Nrf2 protein-protein interaction inhibitors, primary screen, biochemical, fluorescence polarization, single point | Keap1 Kelch-Nrf2 peptide fluorescence polarization, 1536-well | inhibition, % at 9.4 µM | 340,000 compounds, 0.15% hits; in the data active means inhibition above about 12%;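 further: human Keap1 Kelch domain with fluorescein labeled Nrf2 9mer peptide probe; higher means more block of Keap1 binding to Nrf2 peptide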
RTF Ca sens act = cardiac RTF calcium sensitivity activators, primary screen, biochemical, IANBD-TnC fluorescence, EC20 calcium; Troponin I, cardiac muscle (Homo sapiens) + Troponin T, cardiac muscle (Homo sapiens) + …; IANBD-labeled TnC RTF fluorescence at EC20 calcium; 0% EC20 calcium, 100% full calcium; activation, % at 7.2 µM; 340,000 compounds, 0.24% hits; AID 493008, 2010;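 active means activation above the mean over all tested compounds plus 3 SD, cut at about 30% in these data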;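 further: rise in fluorescence read as greater calcium sensitivity of cardiac thin filaments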
eLon inh = inhibitors of E. coli Lon protease, primary screen, biochemical, fluorescence polarization | inhibition, % at 7.94 µM | purified E. coli Lon protease | P0A9M0 | AID 602123, 2011 | 360,000 compounds, 0.42% hits; in the data active means inhibition above about 13%, passing the limit was not always enough
Target sequence (P0A9M0 whole entry, looked up): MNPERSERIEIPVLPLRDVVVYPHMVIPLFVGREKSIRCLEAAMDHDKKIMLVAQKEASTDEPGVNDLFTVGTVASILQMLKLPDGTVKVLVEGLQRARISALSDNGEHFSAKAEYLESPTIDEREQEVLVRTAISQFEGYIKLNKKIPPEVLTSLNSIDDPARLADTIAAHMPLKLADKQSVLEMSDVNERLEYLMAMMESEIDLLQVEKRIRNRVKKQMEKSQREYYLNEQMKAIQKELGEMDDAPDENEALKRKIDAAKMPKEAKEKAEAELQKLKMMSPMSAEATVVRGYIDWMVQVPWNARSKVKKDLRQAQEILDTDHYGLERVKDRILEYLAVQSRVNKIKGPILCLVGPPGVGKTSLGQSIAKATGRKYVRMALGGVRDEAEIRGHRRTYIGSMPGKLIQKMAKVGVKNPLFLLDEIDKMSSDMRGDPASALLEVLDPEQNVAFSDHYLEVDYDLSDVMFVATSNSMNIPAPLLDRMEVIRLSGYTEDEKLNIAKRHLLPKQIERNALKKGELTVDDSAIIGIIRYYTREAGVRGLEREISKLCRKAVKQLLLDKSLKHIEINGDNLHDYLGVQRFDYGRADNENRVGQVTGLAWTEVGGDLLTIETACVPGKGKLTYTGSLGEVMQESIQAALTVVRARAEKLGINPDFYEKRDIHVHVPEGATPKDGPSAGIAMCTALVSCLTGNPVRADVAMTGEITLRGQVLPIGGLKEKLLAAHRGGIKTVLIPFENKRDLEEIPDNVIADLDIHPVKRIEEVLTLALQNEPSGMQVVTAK
C-LANA FP = inhibitors of KSHV C-LANA binding to DNA, primary screen, biochemical, fluorescence polarization, FAM-LBS DNA, MBP-C-LANA, single point; 340,000 compounds, 0.078% hits; AID 504423, 2011; inhibition, % at 9 µM;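 active means highest replicate inhibition at or above 60% at 9 µM, even if other replicates fall short; inactive means all replicates below 60% inhibition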
RTF Ca sens inh = cardiac RTF calcium sensitivity inhibitors, primary screen, biochemical, IANBD-TnC fluorescence, EC70 calcium; Troponin I, cardiac muscle (Homo sapiens) + Troponin T, cardiac muscle (Homo sapiens) + …; IANBD-labeled cardiac RTF, Ca2+ fluorescence; inhibition, % at 7.15 µM; 340,000 compounds, 0.12% hits; AID 493244, 2011;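 active means inhibition above the mean inhibition of all tested compounds plus 3 SD, cut at about 17% in these data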;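 further: assay run at fixed EC70 calcium of 1.6 mM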
Each line names hits and unclear results; the compound was inactive in the other large screens.

COc1cc2c3nnc(-c4ccccc4)c-3cn(Cc3ccccc3F)c2cc1OC	none (no result: Keap1 Nrf2 FP, RTF Ca sens act, eLon inh, C-LANA FP, RTF Ca sens inh)
Cc1cc(C)c(S(N)(=O)=O)c(C)c1N(C)S(=O)(=O)c1ccc(Cl)cc1	LANA-H2B inh 12
Cc1cc(C)nc(-n2ncc3c2CC(c2cccc(Cl)c2)CC3=O)n1 (stereo unspecified)	none
COc1ccc(-n2c(O)c(/C=N/NS(=O)(=O)c3cccc([N+](=O)[O-])c3)c3ccccc3c2=O)cc1OC	RTF Ca sens act 33
O=C(COC(=O)c1ccc(S(=O)(=O)NCc2ccco2)cc1)Nc1ccccc1	none (no result: LANA-H2B inh)
O=C(NCC1CCCO1)c1cccc2c1C(=O)c1ccc(N3CCC(Cc4ccccc4)CC3)cc1S2(=O)=O (stereo unspecified)	RTF Ca sens act 61
Cn1cc(/C=C2\SC(=S)N(NC(=O)c3ccccc3)C2=O)c2ccccc21	RTF Ca sens act 70
COc1ccc(C(=O)Nc2cc(C(C)=O)c(/C=C/N(C)C)oc2=O)cc1	none
COc1ccc(C(Cl)=C(c2ccc(OC)cc2)c2ccc(OC)cc2)cc1	LANA-H2B inh 39
Nc1ccc(N)c(C(=O)O)c1	LANA-H2B inh -0.2, eLon inh 43, C-LANA FP 110
CCOC(=O)C(=COC(=O)c1ccccc1)NC(=O)Cc1ccccc1	none (no result: LANA-H2B inh)
CCCNC(=O)C(Cc1ccc(F)cc1)NC(=O)c1ccc(C#N)cc1 (stereo unspecified)	none
CCc1ccc(C2C(C#N)=C(N)C(C#N)(C#N)C3=CCC(C(C)(C)C)CC32)cc1 (stereo unspecified)	eLon inh 26
COc1ccc(C(=O)Nc2nccs2)cc1	none
CCOC(=O)Cn1c(=O)c(-c2cc(Br)ccc2N)nc2ccccc21	RTF Ca sens act 44
C[C@]12c3[nH]c4ccccc4c3CCN1C(=O)C(CC(=O)NCc1ccco1)C[C@@H]2C(=O)N1CCOCC1 (stereo partly specified)	LANA-H2B inh 94.0
Cc1ccc(Cn2c(C(C)Nc3nc(-c4ccc(C)cc4)cs3)nc3cc(Cl)c(Cl)cc32)cc1 (stereo unspecified)	none
Cc1ccc(S(=O)(=O)N2CCN(C(=O)CN3C(=O)NC(C)(c4ccc5ccccc5c4)C3=O)CC2)cc1 (stereo unspecified)	none (no result: LANA-H2B inh)
CCN(CC)S(=O)(=O)c1ccc(C(=O)N2CCN(CCN3C(=O)c4cccc5cccc(c45)C3=O)CC2)cc1	none (no result: Keap1 Nrf2 FP, RTF Ca sens act, eLon inh, C-LANA FP, RTF Ca sens inh)
O=C(CN1C(=O)/C(=C/c2ccco2)SC1=S)Nc1ccc(C(=O)O)c(O)c1	C-LANA FP 108.0
COCCN(C(=O)CSc1nc2ccccc2c(=O)n1CCOC)c1c(N)n(Cc2ccccc2)c(=O)[nH]c1=O	none
COc1ccc(C[C@H]2c3cc(O)c(OC)cc3CC[N+]2(C)[O-])cc1O (stereo partly specified)	none
CN(C)c1cccc(CNC(=O)c2csc([C@H]3C[C@H](O)[C@@H](CO)O3)n2)c1	none (no result: LANA-H2B inh, Keap1 Nrf2 FP, RTF Ca sens act, C-LANA FP, RTF Ca sens inh)
CC(CNC(=O)CCc1nnc(CCC2CCCCC2)o1)c1ccccc1 (stereo unspecified)	none
O=C(CCCCCCCC(=O)N1CCCCCC1)N1CCCCCC1	none (no result: LANA-H2B inh)
Cc1c(N2C(=O)/C(=C3\C(=O)N(CC(=O)O)c4ccccc43)SC2=S)c(=O)n(-c2ccccc2)n1C	LANA-H2B inh 22
O=C(c1ccc(N2CCCC2)c([N+](=O)[O-])c1)N1CCc2ccccc2C1	none
COc1ccc(C(=O)NCCS(=O)(=O)NC(C)c2ccccc2)cc1 (stereo unspecified)	none
COCCCn1c(=O)cc(C)[nH]c1=S	LANA-H2B inh 14.5
COC(=O)[C@@]1(Cc2ccccc2)[C@H]2C(=O)N(C)C(=O)[C@H]2[C@H]2CN=C(SCc3ccccc3)N21	none (no result: LANA-H2B inh)
O=C(OCCN1C(=O)c2cccc3c(N4CCOCC4)ccc(c23)C1=O)c1ccc(Cl)cc1	LANA-H2B inh 12
COc1cccc(COC(=O)C2CCN(S(=O)(=O)c3ccc(C)cc3C)CC2)c1OC	LANA-H2B inh 27.3
CCOC(=O)Nc1ccc(NCc2ccc(F)cc2)nc1N	RTF Ca sens act 71.7
CCN1CCN(C(=S)Nc2ccc3nc4n(c(=O)c3c2)CCCCC4)CC1	none
Cn1cc(/C=C2\SC(=S)N(N3CCOCC3)C2=O)c2ccccc21	none
Cc1ccc(NC(=O)c2cc([N+](=O)[O-])ccc2NCc2cccnc2)cc1	none
CC1=C(C#N)C(=O)OC(C)(C)C1	Keap1 Nrf2 FP 19
COc1ccc(N2CCN(C(=O)c3oc4ccccc4c3NC(=O)CCc3cc(OC)no3)CC2)cc1	none
N#Cc1cc(Oc2ccccc2)c(-n2nnc3ccccc32)cc1C#N	LANA-H2B inh 26.3
O=[N+]([O-])c1cccc(/C=N/Nc2nccnc2Cl)c1	LANA-H2B inh 54
O=C(Cn1nc(-c2ccccc2)c2ccccc2c1=O)Nc1cccnc1	none
CNc1nnc(C(F)(F)F)s1	LANA-H2B inh 16.4
CC(C)N1C(=O)C(=O)N(CC(=O)N2CCc3ccccc32)C1=O	none
Cc1c(C(=O)N2CCOCC2)c(S(=O)(=O)Nc2ccc(OC(F)(F)F)cc2)c(C)n1C	none
COc1ccc2c(COC(=O)CC3Sc4ccccc4NC3=O)cc(=O)oc2c1 (stereo unspecified)	LANA-H2B inh 15.0
CCN(CC)c1ccc2cc(C(C)=O)c(=O)oc2c1	RTF Ca sens act 153
CC(=O)Nc1ccc(C(=O)OCCc2ccccc2)cc1	LANA-H2B inh 15
O=C(NC1CCCCC1)c1cccc2c1C(=O)c1ccc(N3CCC(Cc4ccccc4)CC3)cc1S2(=O)=O	RTF Ca sens act 90
CC(C)C(NS(=O)(=O)c1ccc2c(c1)C(C)(C)C(=O)N2C)C(=O)NCc1ccccc1Cl (stereo unspecified)	none
O=S(=O)(c1ccc2[nH]c3c(c2c1)CCCC3)N1CCCCC1	LANA-H2B inh 18.0
CCN(CC)c1ccc2cc(NC(=O)CCC(=O)O)c(=O)oc2c1	RTF Ca sens act 70
